Assay results published in PubChem BioAssay.
Activity calls are given as the source filed them.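 Rule for the calls, unless noted: active = NADPH fluorescence slope more negative than the mean of all samples by about 3 SD, 99.7% confidence; inactive = the rest.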

Key:
[1] = inhibitors of TNFa-induced NFkB p65 translocation, primary screen, imaging, HUVEC, MLSMR starter and 10KST1 sets (AID 438;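 active = inhibition above 20% together with a positive visual image hit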;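 note: compound added about 3h40 before a 20 min TNFalpha stimulation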;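 for inhibition: signal is the nuclear over cytoplasmic p65 intensity ratio per well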); conditions: HUVEC TNFa-induced p65 nuclear translocation; cell count: measured here: nuclei count (cytotoxicity indicator), at 2.08 µM; inhibition: at 2 µM, stronger effect = higher value, 0% TNFa-plus-vehicle, 100% no-TNFa wells
[2] = reduction of polyQ htt aggregates in cells – imaging, exon1htt(103Q)mCFP cells, high-content imaging, primary screen (AID 483;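 active = visual image review flags a hit and inhibition of aggregation exceeds 20%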;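 note: compound exposure lasted 3 days before fixation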;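 for nuclei count: percent of the per-plate median nuclei count of sample wells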); conditions: exon1htt(103Q)mCFP cell line, aggregate imaging, at 2 µM; inhibition of aggregation: stronger effect = higher value; nuclei count: measured here: cell count, toxicity
[3] = endothelial E-selectin expression blockers – imaging, HUVEC, immunofluorescence, MLSMR starter and 10KST1 sets, primary screen (AID 487;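 active = visually confirmed hit in the image check and inhibition above 20%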;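 for inhibition: signal is fraction of cell area covered by stained E-selectin grains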;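 for nuclei count: 100% = median nuclei count of all wells on the same plate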); conditions: HUVEC TNFalpha-induced E-selectin immunofluorescence imaging, at 2 µM; inhibition: stronger effect = higher value; nuclei count: measured here: cell number, toxicity
[4] = target: Voltage-gated potassium channel subunit beta-2 (Rattus norvegicus) (UniProt P62483); experiment: inhibitors of rat Kvbeta2 reductase activity – biochemical, NADPH fluorescence, primary screen (AID 622;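 active = fluorescence slope higher than the sample average by over 3 SD, cut at about -0.22 in these data, passing the limit was not always enough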;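 note: slope of raw intensity against log time taken from 70 to 1610 s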); conditions: recombinant KvBeta, 4-cyanobenzaldehyde reduction, at 10 µM, stronger effect = higher value
Chain of Voltage-gated potassium channel subunit beta-2 (Rattus norvegicus) (P62483 whole entry, looked up): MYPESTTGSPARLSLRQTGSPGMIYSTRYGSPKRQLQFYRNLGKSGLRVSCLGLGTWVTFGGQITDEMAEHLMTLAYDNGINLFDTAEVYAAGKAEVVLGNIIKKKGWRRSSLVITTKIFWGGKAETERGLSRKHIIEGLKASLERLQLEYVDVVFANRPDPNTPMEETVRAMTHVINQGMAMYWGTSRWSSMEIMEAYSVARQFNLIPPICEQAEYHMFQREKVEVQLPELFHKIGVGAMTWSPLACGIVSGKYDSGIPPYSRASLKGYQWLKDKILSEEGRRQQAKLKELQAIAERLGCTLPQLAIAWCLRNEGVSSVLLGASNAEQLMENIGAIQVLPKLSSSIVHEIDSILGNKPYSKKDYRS

[5] = target: Voltage-gated potassium channel subunit beta-2 (Rattus norvegicus) (UniProt P62483); experiment: enhancers of rat Kvbeta2 NADPH turnover – biochemical, NADPH fluorescence, primary screen (AID 623); conditions: Recombinant KvBeta, NADPH fluorescence decrease slope, 10 min; at 10 µM; stronger effect = lower value;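 note: fluorescence intensity change per second fitted from 20 to 320 s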
[6] = target: Alpha-2C adrenergic receptor (Homo sapiens) (UniProt P18825); experiment: compounds altering alpha2C-coupled GIRK flux – cell-based, HEK293 alpha2C/GIRK1/2, thallium flux, primary screen (AID 624;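 active = fluorescence slope after compound addition differing from the mean of all screened samples at 99.7% confidence, in either direction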;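 note: slope of fluorescence ratio to pre-addition baseline per second over 15 to 24 s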); conditions: thallium flux BTC fluorescence, at 10 µM, actives lie on both sides
Chain of Alpha-2C adrenergic receptor (Homo sapiens) (P18825 whole entry, looked up): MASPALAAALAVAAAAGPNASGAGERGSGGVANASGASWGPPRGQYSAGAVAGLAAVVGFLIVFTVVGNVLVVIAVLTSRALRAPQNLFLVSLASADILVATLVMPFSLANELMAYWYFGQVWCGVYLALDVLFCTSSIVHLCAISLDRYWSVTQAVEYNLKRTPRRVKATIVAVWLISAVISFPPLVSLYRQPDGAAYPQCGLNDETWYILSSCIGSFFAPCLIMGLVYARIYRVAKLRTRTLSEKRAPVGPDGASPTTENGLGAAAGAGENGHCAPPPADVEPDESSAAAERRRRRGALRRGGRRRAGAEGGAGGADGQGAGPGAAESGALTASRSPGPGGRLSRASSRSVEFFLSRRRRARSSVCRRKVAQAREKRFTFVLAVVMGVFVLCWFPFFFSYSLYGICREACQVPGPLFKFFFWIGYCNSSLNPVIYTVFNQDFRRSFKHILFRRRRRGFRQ

[7] = blockers of RIG-like receptor reporter activation – cell-based, Sendai virus stimulus, luciferase, 10K MLSCN set, TLR/RLR signaling modifier project, primary screen (AID 602276;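 active = inhibition at or above 50% at 10 µM; inactive = inhibition below 50%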;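 note: firefly luciferase from ISG56 promoter only with Renilla not read in this screen; 0% = Sendai virus plus DMSO and 100% = medium plus DMSO without virus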); conditions: HEK293 RL24 IRF3 luciferase reporter, at 10 µM, stronger effect = higher value
[8] = TLR3 IRF3 reporter activation blockers – cell-based, poly I:C stimulus, luciferase, 10K MLSCN set, primary screen (AID 602277;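 active = inhibition of the reporter signal at or above 50%; inactive = inhibition below 50%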); conditions: HEK293-TLR3 RL24 IRF3 luciferase reporter, at 10 µM, stronger effect = higher value

Compound | cell count [1] | inhibition [1] | inhibition of aggregation [2] | nuclei count [2] [%] | inhibition [3] | nuclei count [3] [%] | fluorescence slope [4] | NADPH fluorescence slope [5] | slope [6] | inhibition [7] | inhibition [8]
CCN1C(=O)c2cccc3c(NC(=O)c4ccc(S(=O)(=O)N(C)C)cc4)ccc1c23 | 323 | -7.9% (inactive) | -2.1% (inactive) | 109 | -23.9% (inactive) | 111 | -0.319 (inactive) | -4.5e-05 (inactive) | 0.0056 (inactive) | 23.8% (inactive) | 30.8% (inactive)
Fc1ccccc1Cn1nnc2c(-n3ccnc3)ncnc21 | 573 | -1.6% (inactive) | -7.5% (inactive) | 103 | -55.2% (inactive) | 106 | -0.519 (inactive) | 3.6e-05 (inactive) | 0.00439 (inactive) | -9.4% (inactive) | -13.8% (inactive)
Cc1cc(=O)n(C)c(=O)n1CCCNc1ccccc1 | 489 | -13.1% (inactive) | -3% (inactive) | 126 | -19.5% (inactive) | 113 | -0.333 (inactive) | -3.7e-05 (inactive) | 0.00566 (inactive) | -2.79% (inactive) | 6.15% (inactive)
Cc1ccc(C2=N/C(=C/N3CCOCC3)C(=O)O2)cc1 | 302 | 3.3% (inactive) | 14% (inactive) | 96.4 | 8.3% (inactive) | 98.9 | -0.512 (inactive) | -2.4e-05 (inactive) | 0.00711 (inactive) | -49.1% (inactive) | -197% (inactive)
O=C(CCOc1ccccc1)NCc1ccccc1 | 729 | -17.6% (inactive) | -3.7% (inactive) | 97.3 | 12.7% (inactive) | 114 | -0.559 (inactive) | 7.4e-05 (inactive) | 0.00548 (inactive) | 11.5% (inactive) | 12.3% (inactive)
Cc1oc(-c2ccc(Cl)cc2)cc1-c1nn2c(-c3ccoc3C)nnc2s1 | 644 | -3.9% (inactive) | -0.4% (inactive) | 94.6 | -24.2% (inactive) | 105 | -0.497 (inactive) | -3.8e-05 (inactive) | 0.00371 (inactive) | 19.8% (inactive) | 23% (inactive)
CN(Cc1nc(-c2ccncc2)no1)S(=O)(=O)c1ccccc1 | 560 | 0.6% (inactive) | -16.9% (inactive) | 103 | -18.6% (inactive) | 104 | -0.654 (inactive) | -4.4e-05 (inactive) | 0.00664 (inactive) | 12.9% (inactive) | 13.2% (inactive)
CC(C)Nc1ncnc2c1cnn2-c1ccccc1 | 681 | -6.7% (inactive) | -56.3% (inactive) | 3.7 | -1.2% (inactive) | 114 | -0.589 (inactive) | -2e-05 (inactive) | 0.00563 (inactive) | -54.7% (inactive) | -180% (inactive)
CCc1nnc(NC(=O)C2Cc3ccccc3CN2S(=O)(=O)c2cccs2)s1 (stereo not drawn) | 521 | -10.2% (inactive) | -27.6% (inactive) | 116 | -57.1% (inactive) | 117 | -0.482 (inactive) | -2.6e-05 (inactive) | 0.00706 (inactive) | -21.3% (inactive) | -50.1% (inactive)
CCn1cc(C(=O)N2CCOCC2)c(=O)c2cc(S(=O)(=O)N(C)C3CCCCC3)ccc21 | 518 | 7.1% (inactive) | 3.9% (inactive) | 84.2 | -29.5% (inactive) | 87.7 | -0.581 (inactive) | -7.6e-06 (inactive) | 0.00672 (inactive) | 12.2% (inactive) | 28.4% (inactive)
CC(C)(C)n1ncc2c(=O)n(CC(=O)NCc3ccc(F)cc3)cnc21 | 403 | 9.3% (inactive) | 14.9% (inactive) | 95.8 | 18.8% (inactive) | 91.1 | -0.367 (inactive) | -5.3e-05 (inactive) | 0.00547 (inactive) | -15.8% (inactive) | -46.6% (inactive)
COc1cc(S(=O)(=O)N2CCC(N3CCCCC3)CC2)ccc1-n1cnnn1 | 351 | 6.9% (inactive) | 14.1% (inactive) | 89.1 | -20.4% (inactive) | 102 | -0.593 (inactive) | -7.9e-06 (inactive) | 0.00492 (inactive) | -9.28% (inactive) | 3.24% (inactive)
CCC(C)NC(=O)C1(C)CCC(=O)N1CCc1ccc(OC)c(OC)c1 (stereo not drawn) | 447 | -5.7% (inactive) | -2.3% (inactive) | 105 | 0.6% (inactive) | 103 | -0.606 (inactive) | -8.3e-06 (inactive) | 0.00621 (inactive) | 5.13% (inactive) | 9.44% (inactive)
CCN(CC)CCCNc1oc(-c2cccc(Cl)c2)nc1C#N | 729 | -11.9% (inactive) | -13.5% (inactive) | 98.2 | -37.9% (inactive) | 112 | -0.0368 (active) | -1.1e-05 (inactive) | 0.00338 (inactive) | 8.46% (inactive) | 27.9% (inactive)
COc1ccc(-c2ccc(-c3noc(-c4ccccc4)n3)c(OC)n2)cc1 | 359 | 1.8% (inactive) | -12.7% (inactive) | 84.2 | 5% (inactive) | 88.8 | -0.0356 (inactive) | -4.5e-06 (inactive) | 0.0074 (inactive) | -7.23% (inactive) | -29.4% (inactive)
CCCOC(=O)C1C2C=CC3(CN(c4cccc(Cl)c4)C(=O)C13)O2 (stereo not drawn) | 743 | -5.5% (inactive) | -3.6% (inactive) | 95.4 | -55.3% (inactive) | 116 | -0.491 (inactive) | 1.7e-05 (inactive) | 0.00748 (inactive) | 12.8% (inactive) | 28.1% (inactive)
Cc1ccc(N2CCN(c3ccc(C)cc3)C(CC(=O)O)C2=O)cc1 (stereo not drawn) | 549 | -4.7% (inactive) | 3.3% (inactive) | 92.3 | 12.6% (inactive) | 108 | -0.499 (inactive) | 1.5e-05 (inactive) | 0.00583 (inactive) | 5.38% (inactive) | 4.47% (inactive)
CCOc1ccc2c(c1)c1nnc(SCC(=O)N3CCC(C)CC3)nc1n2C | 432 | -0.2% (inactive) | 0.1% (inactive) | 99.9 | -30.2% (inactive) | 114 | -0.326 (inactive) | -5.2e-05 (inactive) | 0.00371 (inactive) | -10.6% (inactive) | -29.5% (inactive)
COCCCn1c(SCC(=O)Nc2cccc(C)n2)nnc1-c1ccco1 | 601 | -10.2% (inactive) | 21.7% (inactive) | 85.3 | 73.4% (inactive) | 64.2 | -0.612 (inactive) | -2.9e-05 (inactive) | 0.00331 (inactive) | 18.6% (inactive) | 16.6% (inactive)
Cc1cccc(OCCNC(=O)c2ncn[nH]2)c1 | 228 | 4.2% (inactive) | 1.8% (inactive) | 100 | -263% (inactive) | 144 | -0.443 (inactive) | -1.6e-05 (inactive) | 0.00209 (inactive) | 5.98% (inactive) | 32.3% (inactive)
CCn1cc(C2=NCC(C)O2)c2ccccc21 (stereo not drawn) | 487 | 5% (inactive) | -14% (inactive) | 83.2 | -128% (inactive) | 102 | -0.595 (inactive) | -9.7e-06 (inactive) | 0.00619 (inactive) | 12.7% (inactive) | 25.5% (inactive)
COc1ccc(CNc2nc3nc(C)c(Cl)c(C)n3n2)cc1OC | 684 | -23.3% (inactive) | -2.8% (inactive) | 110 | -4.1% (inactive) | 105 | -0.331 (inactive) | -6e-05 (inactive) | 0.00515 (inactive) | 3.08% (inactive) | -10.6% (inactive)
Cn1c(=O)c2c(ncn2CC(=O)OCC(=O)NC2CCCc3ccccc32)n(C)c1=O (stereo not drawn) | 392 | 2.7% (inactive) | 23.7% (inactive) | 64.6 | -85.1% (inactive) | 112 | -0.616 (inactive) | 2.2e-06 (inactive) | 0.00842 (inactive) | 2.45% (inactive) | 22.5% (inactive)
O=C(c1ccc(CSCc2ccccc2F)o1)N1CCN(c2ccc(N3CCOCC3)nn2)CC1 | 504 | -13.1% (inactive) | 40.2% (inactive) | 79.3 | -7.9% (inactive) | 101 | -0.435 (inactive) | -1.8e-06 (inactive) | 0.00478 (inactive) | 4.73% (inactive) | 15.4% (inactive)
COC(=O)c1ccccc1NC(=O)C1CC(=O)N(c2ccc(F)cc2)C1 (stereo not drawn) | 321 | 6.5% (inactive) | -18.4% (inactive) | 115 | -16.8% (inactive) | 134 | -0.604 (inactive) | -3.1e-05 (inactive) | 0.00375 (inactive) | 14.7% (inactive) | 5.83% (inactive)
CCOC(=O)c1[nH]c(C)c(C(=O)N2CCN(C(=O)c3ccco3)CC2)c1C | 780 | -13.4% (inactive) | 2.2% (inactive) | 110 | -102% (inactive) | 101 | -0.5 (inactive) | 1.2e-05 (inactive) | 0.00532 (inactive) | 16.8% (inactive) | 18.7% (inactive)
C[C@H](NC(=O)NCc1cccs1)C(=O)O | 378 | 4.3% (inactive) | -9.8% (inactive) | 102 | -52.5% (inactive) | 72.1 | -0.576 (inactive) | -5.7e-05 (inactive) | 0.00368 (inactive) | 5.25% (inactive) | 4.63% (inactive)
CCCN1CCN(C(=O)Cn2c(=O)oc3cc(S(=O)(=O)NCc4ccccc4)ccc32)CC1 | 809 | 1.6% (inactive) | -16.6% (inactive) | 117 | -19.9% (inactive) | 114 | -0.51 (inactive) | -2.7e-05 (inactive) | 0.00639 (inactive) | 8.82% (inactive) | 23.8% (inactive)
